The list is not random: actives were taken first. Their share in the collection is about 10%.
CtBP-E1A blk – CtBP/E1A binding inhibition | AlphaScreen GST-E1A/His-CtBP binding, 1536-well; active compounds read low | activity change, % (test concentration not listed) | 340,000 tested, 0.49% active; in the data active = activity change below about -65%; inconclusive = mostly about -30% to -63%; note: % is set by controls: 0 for no effect and ±100 for the full control effect
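Homogeneous bead-based format: GST-tagged E1A captured on glutathione donor beads, His-tagged CtBP on nickel acceptor beads; compounds precede bead addition by 2 h at 37 °C.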
Six1-Eya2 blk – inhibitors of human Six1/Eya2 interaction; Q15475+O00167; AlphaScreen GST-Six1/His-Eya2 binding, biochemical; active compounds read low; activity change, % (concentration not given with the values); 360,000 tested, 0.56% active; in the data active = activity change below about -65%; inconclusive = mostly about -30% to -63%; note: % is set by controls: 0 for no effect and ±100 for the full control effect
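Six1/Eya2 binding was read as AlphaScreen signal after compounds were pinned into GST-Six1 plus His-tagged Eya2 (5X stock 250/500 nM) in pH 8.0 Tris/NaCl/TCEP buffer, beads added, then incubated 1 h, 37 C, dark.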
JMJD2A Tudor – blocks the human JMJD2A Tudor domain. Potency, µM (top dose mostly 114 µM), for the others: at the highest dose activity change, negative = inhibition, most hits filed as inhibitors. AlphaScreen JMJD2A-Tudor / H3K4me3 peptide binding. O75164. 390,000 tested, 4.4% active; note: potency is the fitted concentration of half-maximal effect; % is set by controls: 0 for no effect and ±100 for the full control effect; nearly all actives have a fitted effect of over 50% in size
HP1b binding inh – HP1-beta chromodomain-methylated histone interaction inhibition; P83916; AlphaScreen HP1-beta / biotin-H3K9me3 peptide binding; Potency, µM (top dose mostly 114 µM), inactives show top-dose activity change, negative = inhibition, usual class: inhibitors; 390,000 tested, 0.56% active; note: potency is the fitted concentration of half-maximal effect; nearly all actives have a fitted effect of over 70% in size
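AlphaScreen: HP1-beta (50 nM) preformed 30 min with biotin-H3(1-18)K9me3 peptide (50 nM) in PBS pH 7.4, 0.01% Tween-20. Compound added for 30 min at RT, then streptavidin donor/nickel chelate acceptor beads (10 ug/mL) for 30 min.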
BAZ2B block – inhibitors of human BAZ2B bromodomain; Q9UIF8; 360,000 tested, 4.4% active; AlphaScreen BAZ2B-H3K14Ac peptide displacement; Potency, µM (doses to about 114 µM), for inactives: at the highest dose activity change, negative = inhibition, hits mostly inhibitors; note: potency is the fitted concentration of half-maximal effect; % is set by controls: 0 for no effect and ±100 for the full control effect; nearly all actives have a fitted effect of over 60% in size
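Compounds, titrated to a top concentration of 110 uM, were incubated 30 min at room temperature with preformed BAZ2B/acetyl-K14 H3 peptide complex (50 nM each). Proximity signal was measured by AlphaScreen after 20 min with beads.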
G9a inh – G9a (human) methyltransferase inhibition; G9a H3K9 monomethylation, AlphaScreen, 2 h; Potency, µM (highest dose often 102 µM), without a hit: at the highest dose activity, negative = inhibition, usual class: inhibitors; 350,000 tested, 8.8% active; AID 504332; note: potency is the fitted concentration of half-maximal effect; % is set by controls: 0 for no effect and ±100 for the full control effect; nearly all actives have a fitted effect of over 75% in size
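Compounds were preincubated with 20 nM G9a for 15 min, after which biotinylated H3K9 peptide (500 nM) and SAM (20 uM) started a 2 h room-temperature reaction. Monomethylated product was quantified by antibody-based AlphaScreen chemiluminescence.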
* hit, by the source's call; ? = inconclusive; · = no result shown; [ ] = remark or other dose. Unless noted, calls come from the whole dose curve; as a rule, active = well fitted inhibition curve with a large enough effect; inconclusive = small, poorly fitted or top-dose-only effect; inactive = no such curve, though single readings can be large or run the other way.

SMILES	CtBP-E1A blk	Six1-Eya2 blk	JMJD2A Tudor	HP1b binding inh	BAZ2B block	G9a inh
COc1ccccc1N1CCN(C(=O)c2cc(-c3ccccc3)on2)CC1	-2	-4	-14%	24%	-15%	16%[59 µM]
CCCN1CCN(C(=S)Nc2sc(CC)cc2C(=O)OC)CC1	·	-21	?	15%	-37%	50µM*
COC(=O)c1cn(CC(=O)N2C(C)CCCC2C)c2ccccc12 (centres undefined)	8	5	-29%	22%	-11%	-29%[59 µM]
O=C(O)c1cc(NN=C2CCN(Cc3ccccc3)CC2)ccc1Cl	-1	4	-23%	23%	15%	·
CCOC(=O)C(NCCCO)c1ccccc1 (centres undefined)	-13	3	2.5µM*	?	-22%	50µM*
CC1=NN(c2ccc(Br)cc2)C(=O)/C1=C/c1cccs1	4	10	?	-53%	4.5µM*	7.1µM*
CC(C)C12CN3CC(C(C)C)(CN(C1)C3c1ccc(Cl)cc1)C2=O (centres undefined)	·	·	22%	49%	4%	-4%[59 µM]
CCCc1cc(=O)oc2cc(C)c3c(-c4cccc(OC)c4)coc3c12	·	·	-6%	43%	-23%	-1%[59 µM]
CCn1cc(C(=O)O)c(=O)c2cc(F)c(N3CCN(C(=S)NC(=O)c4ccc(Br)cc4)CC3)cc21	?	-3	-14%[11.4 µM]	-5%	32µM*	7%
CCC(C)C(=O)N1c2ccccc2C(=C2SC(C(=O)OC)=C(C(=O)OC)S2)C(=S)C1(C)C (centres undefined)	-83*	-80*	8.9µM*	?	8.9µM*	?
COc1ccc(OCC(=O)NCCCn2ccnc2)cc1	3	-3	-2%	29%	?	28%[59 µM]
CS(=O)(=O)N1CCN(C2Cc3ccccc3C2)CC1	5	-1	-3%	6%	-4%	-2%
Cc1ccc(C2CC(=O)NC(SCCC(C)C)=C2C#N)cc1 (centres undefined)	1	-1	-1%	?	-3%	32µM*
C[C@@H]1O[C@@H](O[C@H]2[C@H](Oc3cc(O)c4c(c3)OC(c3ccc(O)cc3)CC4=O)O[C@H](CO)[C@@H](O)[C@@H]2O)[C@H](O)[C@H](O)[C@H]1O (some centres undefined)	-1	-1	-7%	31%	11%	21%[59 µM]
CCOC(=O)c1sc(N2C(=O)C(O)=C(C(=O)c3ccco3)C2c2cccc([N+](=O)[O-])c2)nc1C (centres undefined)	-16	-14	?	-3%	?	45µM*
O=C1NC(=Nc2ccccc2Cl)S/C1=C\c1cccc([N+](=O)[O-])c1O	-7	-21	40µM*	?	11µM*	8.9µM*
C=C(C)C(=O)OCCCCCCOc1ccc(C(=O)O)cc1	5	?	11µM*	?	?	10%[12.7 µM]
COc1ccc(CNCCCSc2nnnn2C)c(OC)c1	·	·	-2%	49%	3%	-2%[59 µM]
Cc1ccn2c(Nc3ccc4c(c3)OCO4)c(-c3ccc(Cl)cc3)nc2c1	·	·	-33%	-9%	·	2.8µM*
NC(N)=N/N=C/c1cccc(Cl)c1Cl	0	5	-17%	10%	-23%	18µM*
COc1ccccc1-n1c(=O)c2c3c(sc2n(C)c1=O)CN(C(C)=O)CC3	·	·	-3%	37%	2%	-4%[59 µM]
O=C(/C=C\c1ccco1)Nc1ccc(N2CCN(C(=O)c3ccccc3)CC2)cc1	0	0	-27%	-12%	71µM*	?
CCN(CCCNC(=O)c1nn(-c2ccc(C)cc2)c(=O)c2c1c1ccccc1n2C)c1cccc(C)c1	·	·	-10%	33%	·	-2%[59 µM]
O=S(=O)(Nc1ccc(-c2ccc3nncn3n2)cc1)c1cccs1	-10	-4	-15%	-8%	-1%	2%
Cc1ccc(C)c(Cn2c(=O)c3c(nc4n3CCN4c3ccc(F)cc3)n(C)c2=O)c1	·	·	-6%	13%	-8%	-42%[59 µM]
SMILES	CtBP-E1A blk	Six1-Eya2 blk	JMJD2A Tudor	HP1b binding inh	BAZ2B block	G9a inh
Cc1ccc(-c2ccc(CCC(=O)O)n2-c2ccc(C(=O)O)cc2)cc1	·	1	-17%	22%	?	32µM*
Cc1nn(C)c2c1c(-c1ccccc1)cc(=O)n2Cc1c(F)cccc1Cl	·	·	10%	49%	11%	23%[59 µM]
Cc1c(C(=O)NCc2ccc(F)cc2)oc2ccc(S(=O)(=O)N3CCOCC3)cc12	-11	-4	4%	16%	6%	2%
Cc1nc(NCCOc2ccccc2)sc1C(=O)Nc1ccccc1	-11	-3	-19%	25%	-26%	45µM*
O=C(CSc1nn(-c2ccccc2)c(=S)s1)Nn1cnnc1	-6	5	-11%	11%	-4%	-3%[59 µM]
CC(C)C(=O)N(c1ccc2oc(=O)sc2c1)S(=O)(=O)c1cccs1	-1	-21	-26%	27%	-36%	35µM*
COc1ccc(NC(=O)c2cc3c(=O)n(Cc4ccco4)ccc3nc2C)c(OC)c1	·	·	-23%	27%	-32%	?
O=C(CN1C(=O)c2ccccc2S1(=O)=O)Nc1ncc([N+](=O)[O-])s1	-1	-6	3.5µM*	-23%	?	?
Cc1ccc(C(=O)N/C(=C/c2ccco2)C(=O)N2CCCCC2)cc1	2	-5	-19%	-3%	-9%	50µM*
CCOC(=O)CC1C(=O)NCCN1c1nc2ccc(C)cn2c(=O)c1/C=C1\SC(=S)N(CC(C)C)C1=O (centres undefined)	-18	7	-26%	-17%	79µM*	?
Cc1ccccc1N(CC(=O)N1CCc2ccccc2C1)S(C)(=O)=O	6	2	-2%	39%	9%	12%
Cc1cccc(-c2nc(CN3CCCC(C(=O)NCCc4ccc(Cl)cc4)C3)c(C)o2)c1 (centres undefined)	·	·	?	14%	56µM*	?
CCOC(=O)c1sc2ncn(CC(=O)Nc3ccc(C)cc3C)c(=O)c2c1C	·	·	1%	30%	2%	5%[59 µM]
N=C1/C(=C/c2ccc(Br)o2)C(=O)N=C2SC(CC(=O)N3CCCC3)=NN12	·	-9	?	10%	50µM*	?
NC(=O)/C(=C\c1ccco1)NC(=O)c1ccco1	-6	-20	·	·	·	·
CCN(CC)S(=O)(=O)c1ccc(NC(=O)CN(c2ccccc2)S(=O)(=O)N(C)C)cc1	·	·	-11%	22%	-2%	-19%[59 µM]
CC(CC1C(C#N)=C(N)SC(N)=C1C#N)c1ccccc1 (centres undefined)	3	-2	56µM*	13%	-23%	10µM*
O=S(=O)(c1ccc2ncccc2c1)N1CCN(c2nc(-c3cccs3)nc3ccccc23)CC1	·	·	-31%	13%	·	·
Cc1ccc(S(=O)(=O)Nn2c(O)c(C=C3N=c4ccccc4=N3)sc2=S)cc1	-29	-5	?	-18%	-30%	?
O=C1CCCc2cc(S(=O)(=O)N3CCCC(C(=O)Nc4ccc(F)c(Cl)c4)C3)ccc2N1 (centres undefined)	·	·	-13%	11%	3%[57.1 µM]	-27%[59 µM]
COc1c(O)cc2c(c1O)[C@@H]1O[C@H](CO)[C@@H](O)[C@H](O)[C@H]1OC2=O	·	-2	3%	44%	-1%	9%[2.33 µM]
COc1cccc(/C=N/NC(=O)C(=O)NCc2cccnc2)c1O	-92*	-89*	?	31%	20µM*	32%[59 µM]
